Bioassay records: PubChem BioAssay, Broad Institute
ROS inducer: cancer cell ROS induction. ROS induction (% of piperlongumine), % at 10 µM. AID 624156. U2OS ROS induction, H2DCF-DA fluorescence. actives 2% (n = 46,000); in the data active = ROS induction above about 79%, passing the limit was not always enough;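 note: 0% = DMSO vehicle median and 100% = reference compound median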
The depositor's hits bear a star. The entries come from a sample that favours hits as a whole.

Results for Cc1sc2ncnc(N3CCN(c4cccc(C(F)(F)F)c4)CC3)c2c1C ?
ROS inducer: 15.7

How did CC1=C(C(=O)Nc2ccc(C(=O)NCc3ccc4c(c3)OCO4)cc2)SCCO1 do in these assays?
ROS inducer: -4.0

What do the screens show for `c1ccc(COc2c3c(nc4ccccc24)CCCC3)cc1`?
ROS inducer: 22.9

What do the screens show for `O=C(c1ccc(Cn2c(=O)[nH]c3ccsc3c2=O)cc1)N1CCCCC1`?
ROS inducer: -7.8

What do the screens show for `COc1ccc(S(=O)(=O)N(C)C[C@@H]2OCCCC[C@@H](C)Oc3ccc(NC(=O)Nc4ccc(C(F)(F)F)cc4)cc3C(=O)N([C@H](C)CO)C[C@@H]2C)cc1`?
ROS inducer: 32.3

Results for C[C@@H]1CN([C@H](C)CO)C(=O)Cc2cc(NS(=O)(=O)c3ccc(F)cc3)ccc2O[C@H]1CN(C)Cc1ccc(C(F)(F)F)cc1 ?
ROS inducer: 207.1*

What do the screens show for `COc1ccc(NC(=S)NCCN(C2CCCCC2)C2CCCC2)cc1`?
ROS inducer: -1.7

How did CC(C)(C)C1CCc2c(sc(NC(=O)CSc3nnnn3-c3ccccc3)c2C#N)C1 (configuration not stated) do in these assays?
ROS inducer: -4.8

How did CCc1ccccc1N(CC)C(=O)Cn1ncc2c1-c1ccccc1OC2 do in these assays?
ROS inducer: -1.2

Results for Cc1ccc(NS(=O)(=O)c2ccc(NC(=O)CN3C(=O)c4cccc5cccc3c45)cc2)cc1 ?
ROS inducer: 33.5

Results for CCn1c(SCC(=O)Nc2ccccc2)nc2ccc(I)cc2c1=O ?
ROS inducer: 108.7*

Results for CC(=O)OC(C(=O)Nc1nc2ccccc2s1)c1ccccc1 (configuration not stated) ?
ROS inducer: -8.7

Results for C[C@@H]1CN([C@@H](C)CO)C(=O)c2cccc(NC(=O)Nc3ccccc3)c2O[C@H]1CN(C)Cc1ccc(Oc2ccccc2)cc1 ?
ROS inducer: 105.3*

Results for O=C(CNC(=S)N(Cc1ccccc1)Cc1cccs1)NC1CCCCC1 ?
ROS inducer: -5.4

Results for COc1ccc(-c2cnc3c(c2)C(=O)N([C@H](C)CO)C[C@H](C)[C@H](CN(C)Cc2cccc(C(F)(F)F)c2)O3)cc1 ?
ROS inducer: 110.4*

How did CN(Cc1ccccc1)S(=O)(=O)c1ccc2c(c1)SCC(=O)N2 do in these assays?
ROS inducer: 14.1

How did CC1(C)Cc2nc3sc4c(NCC5CCCO5)ncnc4c3cc2CO1 (configuration not stated) do in these assays?
ROS inducer: -11.0

Results for CCN1CCCC1CNC(=O)c1ccc(-n2c(-c3ccccc3)cc3c2CCCC3)cc1 (configuration not stated) ?
ROS inducer: -4.9

Results for C=CC1(C)C[C@H](OC(=O)C(C)CO)[C@H]2C(=C)C(=O)O[C@@H]2C1C(=C)CO (some centres not stated) ?
ROS inducer: 134.1*

What do the screens show for `C=C1C(=O)O[C@H]2CC(C)C3CC[C@@]4(C)O[C@@]34CC12` (some centres not stated)?
ROS inducer: 13.8

What do the screens show for `CC(C)C(=O)/C=C1/Sc2ccccc2N1C`?
ROS inducer: -5.0

What do the screens show for `C[C@H](CO)N1C[C@H](C)[C@H](CN(C)Cc2ccc(Oc3ccccc3)cc2)Oc2c(NC(=O)Nc3ccc(F)cc3)cccc2C1=O`?
ROS inducer: 12.1

How did COc1ccc(-c2cnc3c(c2)C(=O)N([C@H](C)CO)C[C@H](C)[C@H](CN(C)C)O3)cc1 do in these assays?
ROS inducer: 7.3

What do the screens show for `CCOc1ccc(C(=O)CC(=O)C(=O)OC)cc1`?
ROS inducer: 0.0

Results for CC(C)=C1C2C=CC1C1C(=O)N(Cc3cccnc3)C(=O)C21 (configuration not stated) ?
ROS inducer: -6.0

What do the screens show for `C[C@H]1CN([C@@H](C)CO)C(=O)Cc2cc(N(C)C)ccc2O[C@@H]1CN(C)S(=O)(=O)c1ccc(Cl)cc1`?
ROS inducer: 19.4

Results for Cn1c(=Nc2ccccc2C(=O)O)ccc2ccccc21 ?
ROS inducer: 9.0

Results for Cc1ccc(NC(=O)CSc2nc3c(sc4ccccc43)c(=O)n2CC2CCCO2)cc1C (configuration not stated) ?
ROS inducer: -6.4

How did CCOC(=O)c1cnc2ccc(OCC)cc2c1NC(C)CC (configuration not stated) do in these assays?
ROS inducer: 41.7

How did CNC(=O)c1oc2ccc3c(c2c1C)C(=O)CC1(CCCCC1)O3 do in these assays?
ROS inducer: 33.7

How did O=C(Nc1ccc(Cl)cc1)OCc1nccn1Cc1ccc(Cl)cc1 do in these assays?
ROS inducer: -1.3

Results for COc1ccc(NC(=O)Nc2ccc3c(c2)CC(=O)N([C@@H](C)CO)C[C@@H](C)[C@@H](CN(C)S(=O)(=O)c2cn(C)cn2)O3)cc1 ?
ROS inducer: 90.2*

What do the screens show for `O=C(Nc1ccc(Br)cc1)c1ccc2nsnc2c1`?
ROS inducer: -10.8

What do the screens show for `Cc1ccc(C(=O)Nc2ccccc2C(=O)N2CCN(c3ccccc3)CC2)cc1S(=O)(=O)N1CCCCC1`?
ROS inducer: 143.5*

How did Cc1c(CC(=O)NN)sc2ccc(Cl)cc12 do in these assays?
ROS inducer: -7.5

What do the screens show for `COc1ccccc1/C=C1\SC(=O)N(CC(=O)N2CCOCC2)C1=O`?
ROS inducer: -5.9

How did Cc1ccc(S(=O)(=O)n2nccc2-c2c(C)nc3ccccn23)cc1 do in these assays?
ROS inducer: 24.3

How did O=C(O)CCNCc1c(Cl)cccc1Cl do in these assays?
ROS inducer: 3.1

How did COc1ccc(OC)c(C(=O)c2coc3ccc(O)cc23)c1 do in these assays?
ROS inducer: 9.0

How did COc1ccccc1CNC(=O)C1CCCN(S(=O)(=O)c2ccc(C)cc2)C1 (configuration not stated) do in these assays?
ROS inducer: 5.2

How did Cc1cccc(NC(=O)CSc2nc(-c3cccs3)cc(C(F)(F)F)c2C#N)c1 do in these assays?
ROS inducer: 20.6

What do the screens show for `CN(C)S(=O)(=O)c1ccc2c(c1)/C(=C/c1cc3c([nH]1)CCCC3)C(=O)N2`?
ROS inducer: 98.2*

Results for NC(=O)c1cc2ccccc2oc1=O ?
ROS inducer: -6.6

Results for COc1ccc(CN(C)C[C@H]2Oc3ccc(NC(=O)CCN4CCOCC4)cc3CC(=O)N([C@@H](C)CO)C[C@@H]2C)cc1 ?
ROS inducer: 14.3

Results for COc1ccc(Cl)c(OC)c1C(=O)NC(=O)Nc1c(C)cccc1C ?
ROS inducer: 1.1

Results for O=C(Nc1cc(C(=O)Nc2ccccc2O)cc(C(=O)Nc2ccccc2O)c1)c1ccccc1 ?
ROS inducer: 97.5*

Results for Cc1noc(C)c1NC(=O)N(C)C[C@@H]1Oc2c(NC(=O)Nc3ccc4c(c3)OCO4)cccc2C(=O)N([C@@H](C)CO)C[C@H]1C ?
ROS inducer: 115.5*

What do the screens show for `C[C@H]1CN([C@@H](C)CO)C(=O)Cc2cc(NS(C)(=O)=O)ccc2O[C@@H]1CN(C)Cc1ccccc1`?
ROS inducer: 131.1*

Results for CC(=O)Nc1cc(C(=O)N2CCN(c3cc(Cl)ccc3C)CC2)ccc1Sc1ccc(F)cc1 ?
ROS inducer: 7.6

What do the screens show for `CC(C)CSCC1OC(n2cnc3c(N)ncnc32)C(O)C1O` (configuration not stated)?
ROS inducer: -2.0

Results for C[C@H]1CN([C@@H](C)CO)C(=O)Cc2cc(NS(=O)(=O)c3cccs3)ccc2O[C@H]1CN(C)Cc1ccc(-c2ccccc2)cc1 ?
ROS inducer: 46.5

Results for N#Cc1cc2c(=O)n3ccccc3nc2n(CCc2ccccc2)c1=O ?
ROS inducer: 22.4

Results for CCCCn1c(CN2CCN(CC)CC2)nc2c1c(=O)[nH]c(=O)n2C ?
ROS inducer: -16.6

What do the screens show for `COc1ccc(-c2cc(C(F)F)n3ncc(C(=O)Nc4cccc(S(=O)(=O)N5CCOCC5)c4)c3n2)cc1`?
ROS inducer: 132.6*

What do the screens show for `COc1ccc(NC(=O)C(C)n2sc3ccccc3c2=O)cc1` (configuration not stated)?
ROS inducer: -7.9

Results for C[C@@H]1CN([C@H](C)CO)C(=O)c2cccc(NC(=O)c3cnccn3)c2O[C@H]1CN(C)Cc1ccc(Oc2ccccc2)cc1 ?
ROS inducer: 21.0

What do the screens show for `C[C@@H]1CCCCO[C@@H](CN(C)C(=O)Nc2ccc(C(F)(F)F)cc2)[C@@H](C)CN([C@H](C)CO)C(=O)c2cc(NS(=O)(=O)c3ccccc3)ccc2O1`?
ROS inducer: 101.7*
